# In the library only some 3.8% were active in any assay of this set; here they are far more common.
# S2 tox: reduces viability in counter-screen for ATXN expression inhibitors | S2 cells (HEK-293 line with an ATXN2-luciferase reporter) viability, CellTiter-Fluor protease fluorescence, 24 h | Potency, µM (doses to about 56.7 µM), hits mostly cytotoxic | hit rate 0.49% among 400,000 | AID 651635; also: nearly all actives have a fitted effect of over 40% in size
# A549 tox: counter-screen for Nrf2 inhibitors: cytotoxicity in A549 cells | A549 ARE-Fluc cells, CellTiter-Fluor viability, 18-24 h | Potency, µM (series often up to 46 µM), without a hit: at the top dose activity change, negative = cytotoxicity, hits mostly inhibitors | hit rate 0.16% among 390,000 | AID 504648; also: % is scaled to controls: 0 for no effect and ±100 for the full control effect
#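 A549 ARE-Fluc cells in 5% FBS OPTI-MEM, 5000 cells/well, rested 2 h then exposed to compounds in concentration-response for 18-24 h at 37 °C. Viability by CellTiter-Fluor fluorescence (Ex 405/Em 525) after 30 min; luciferase luminescence (BugLite, 15 min, RT) read afterwards.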
# TGFb SMAD3 inh: blocks TGF-b signaling. HepG2 CAGA-GFP TGF-b/SMAD3 reporter, GFP fluorescence, 18 h; TGF-beta stimulated, 500 pg/mL final. hit rate 1.2% among 410,000. Potency, µM (highest dose often 46.1 µM), for inactives: top-dose activity, negative = inhibition, usual class: inhibitors. AID 588855; also: % is scaled to controls: 0 for no effect and ±100 for the full control effect; nearly all actives have a fitted effect of over 65% in size
#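 Per well, imaged GFP fluorescence of HEPG2 CAGA-GFP cells gives the signal; cells get compound, then TGF-beta (500 pg/mL final), 18 h at 37 degrees C; %Activity versus -TGF-beta and +DMSO controls.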
# HepG2 tox: HepG2 cytotoxicity, counter-screen for TGF-b inhibitors; HepG2 CAGA-GFP viability, ATP luminescence, 18 h; Potency, µM (highest dose often 46.1 µM), inactives show at the highest dose activity change, negative = cytotoxicity, hits mostly cytotoxic; hit rate 0.76% among 410,000; AID 588856
#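 CellTiter-Glo luminescence gave cytotoxicity after 18 hours at 37 degrees C. The cells were HepG2 CAGA-GFP in 1% FBS DMEM, stimulated with 500 pg/mL TGF-beta after compound addition. %Activity was normalised to no-cell wells (complete cell-killing) and DMSO (no toxicity), and curves were fitted and classified.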
# Nrf2 inh: inhibitors of Nrf2 signaling; A549 ARE-Fluc reporter, luciferase luminescence, 18-24 h; Potency, µM (highest dose often 46 µM), for the others: top-dose activity change, negative = inhibition, hits mostly inhibitors; hit rate 2.1% among 360,000; AID 504444; also: % is scaled to controls: 0 for no effect and ±100 for the full control effect; nearly all actives have a fitted effect of over 60% in size
#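 Quantitative HTS in A549 cells stably bearing an antioxidant response element-firefly luciferase construct. Inhibition of Nrf2-driven transcription was scored by luminescence after 18-24 h of compound exposure at 37 °C.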
# ATXN2 expr inh: inhibitors of ATXN2 expression. HEK-293 ATXN2-luciferase reporter, luminescence, 24 h. Potency, µM (doses to about 57 µM), without a hit: top-dose activity change, negative = inhibition, actives largely listed as inhibitors. hit rate 0.72% among 360,000; also: % is scaled to controls: 0 for no effect and ±100 for the full control effect; nearly all actives have a fitted effect of over 55% in size
#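 qHTS (up to 57 uM final) was run with 24 h compound exposure of reporter cells at 37 °C. Each well was multiplexed: SteadyGlo luminescence measured ATXN2-luciferase expression after a fluorogenic Gly-Phe-AFC viability readout (25 uM final).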
# Numbers without * were called inactive; i = inactive; ? = inconclusive; / = not tested or not shown; [ ] = remark or other dose. Calls follow the shape of the dose curve; as a rule, active = well fitted curve in the direction sought with a large enough effect; inconclusive = small, poorly fitted or top-dose-only effect, or another doubt; inactive = no such curve, though single readings can be large; an effect the other way counts as inactive or inconclusive. Potency is read from the fitted curve at half-maximal effect.
SMILES,S2 tox,A549 tox,TGFb SMAD3 inh,HepG2 tox,Nrf2 inh,ATXN2 expr inh
CN(C(=O)CSc1nc2ccc(Cl)cc2[nH]1)C1CCS(=O)(=O)C1 (stereo not drawn),i,11%,31%,4%,-14%,/
O=C(COC(=O)CCC(=O)c1ccc(F)cc1)Nc1ccc(Cl)cn1,i,-7%,?,-8%,10%,1%
CCOc1ccc(Nc2cc(C)c3ccccc3n2)cc1,i,1%,?,-38%,2%,14%
CCOc1ccc(C(=O)CCC(=O)N2CCN(c3ccccc3O)CC2)cc1,i,17%,-2%,2.5µM*,-10%,-15%
C=CCn1c(SCC(=O)Nc2sccc2C(N)=O)nc2sc(CC)cc2c1=O,?,?,8%,-16%,15µM*,-37%
Cc1cc2oc(=O)c(CC(=O)NCCCO)c(C)c2c2occ(C(C)(C)C)c12,i,3%,-30%,-27%,-5%,5%
COc1cc(OC)cc(-c2ccc3ncc4ccc(=O)n(-c5ccc(N6CCNCC6)c(C(F)(F)F)c5)c4c3c2)c1,/,/,/,/,/,19µM*
Cc1ccc(NS(=O)(=O)c2ccc(N3CCCC3=O)cc2)cc1C,/,-6%,/,/,15µM*,/
COc1cc([N+](=O)[O-])ccc1NC(=O)NNC(=O)c1sccc1C,i,-12%,13%,3%,3%,27%
Cc1ccc(-c2noc(-c3ccccc3OCC(=O)Nc3ccccc3[N+](=O)[O-])n2)cc1,i,-7%,-21%,1%,?,0%
c1ccc2c(c1)OCC(c1csc3ncnc(N4CCCC4)c13)O2 (stereo not drawn),i,16%,?,-12%,/,-5%
C[C@H]1CCCCO[C@H](CN(C)C(=O)C2CCCCC2)[C@@H](C)CN([C@@H](C)CO)C(=O)c2cc(NC(=O)NC3CCCCC3)ccc2O1,25µM*,/,-3%,-21%,/,-5%
CCN(CC)CC(=O)c1c(N)n(Cc2ccccc2)c(=O)n(C)c1=O,i,2%,12%,0%,-11%,-23%
COc1cc(-c2noc(C)c2C#Cc2ccc(N)cc2)cc(OC)c1OC,?,-13%,10µM*,0%,17%,1%
CS(=O)(=O)c1cc([N+](=O)[O-])c(Sc2nc3ccccc3[nH]2)c([N+](=O)[O-])c1,?,23µM*,?,-50%,/,?
O=C(NCCOc1ccccc1)c1ccccc1Cl,/,1%,2%,5%,?,9%
COc1ccc(CCNC(=O)Cn2c(=O)n(-c3cc(OC)c(OC)c(OC)c3)c(=O)c3ccccc32)cc1OC,i,-11%,0%,8%,1%[9.27 µM],-5%
CC(CNc1nc2ccccc2c2nc(-c3ccccc3)nn12)c1ccccc1 (stereo not drawn),i,12%,2%,-6%,?,-2%
CC(Sc1n[nH]c(N)n1)C(=O)NC1CCCCC1C (stereo not drawn),i,1%,7%,2%,2%,15%
O=C(Cn1nc(C(F)(F)F)c2c1CCCC2)Nc1cccc(Cl)c1,?,?,11µM*,-71%,/,?
CCCCCC(=O)N1C[C@@H](n2cc(-c3ccc(F)cc3)nn2)[C@H](O)C[C@@H]1c1ccc(C)cc1,16µM*,/,?,-29%,/,?
Cc1nc(N/N=C/c2cccc(F)c2)cc(N2CCOCC2)n1,i,1%,70%,-18%,-18%,-6%
Cc1oc2ccc(O)c(CN3CCCC3)c2c1C(=O)Nc1ccc(C(C)C)cc1,/,-17%,?,-76%,18%,?
Fc1ccccc1-c1ccc(/C=N/Nc2nc3ccccc3[nH]2)o1,i,4%,13µM*,-57%,?,/
CS(=O)c1nc(-c2ccc(Br)cc2)cc(-c2ccccc2)c1C#N (stereo not drawn),20µM*,?,-8%,-7%,15µM*,13µM*
SMILES,S2 tox,A549 tox,TGFb SMAD3 inh,HepG2 tox,Nrf2 inh,ATXN2 expr inh
CCOC(=O)c1sc2nc(CSc3ccccc3)nc(N3CCC(C(N)=O)CC3)c2c1C,?,4%,?,-27%,21µM*,?
Cc1ccc2nc(-c3cccc(Br)c3)c(Cc3cccc(Cl)c3)n2c1,i,/,?,-24%,/,24%
COC(CNC(=O)c1ccc2c(c1)ncn2C1CCCCCC1)OC,i,-4%,5%,-7%,0%,1%
CCSc1ncc(Cl)c(C(=O)Nc2c(C(=O)Nc3cccc(C)c3)oc3ccccc23)n1,/,2%,/,-14%,-2%,/
O=C(Nc1ccc2nc3n(c(=O)c2c1)CCCCC3)c1ccccc1[N+](=O)[O-],i,-11%,9%,-12%,-5%,1%
CCCC(=O)OCc1cnc(C)c2oc(=O)c(C(=O)Nc3ccc(F)cc3C)cc12,/,5%,-11%,-1%,/,/
CC(=O)Oc1ccc(C(=C2CCCCC2)c2ccc(OC(C)=O)cc2)cc1,i,/,/,/,/,6%
O=C(Nc1cnn(Cc2ccc(Cl)cc2Cl)c1)c1noc2c1CCCC2,?,1%,16µM*,-2%,?,-15%
COc1ccc(S(=O)(=O)N2CCCCCC2)cc1N(C)S(=O)(=O)c1ccccc1,i,-9%,-9%,-20%,23µM*,-10%
Cc1ccc(C(=O)n2cnnc2N)cc1,i,0%,-4%,-24%,8.2µM*,1%
Cc1ccc2nc(NCCN)c3ncc(C)n3c2c1,/,/,/,/,/,1.9µM*
CC(C)Cn1cc(NC(=O)N2CCN(c3cccc(C(F)(F)F)c3)CC2)c2ccccc2c1=O,i,-5%,-27%,-44%,-17%,?
Cc1ccc(OCCSc2nc3ccccc3n2CC(=O)N2CCOCC2)cc1,i,0%,-11%,-3%,18µM*,7%
CC1(C(=O)Nc2ccc(Cl)c(C(F)(F)F)c2)Cc2c(-c3ccc(C(N)=O)cc3)ccnc2O1 (stereo not drawn),?,/,11µM*,16µM*,/,-26%
CCCOc1cccc(-c2cc(-c3n[nH]c(=S)n3CC)c3ccccc3n2)c1,i,?,?,-40%,13µM*,8%
CN(C)c1ccc(/C=C/c2cc[n+](C)c3ccc4ccccc4c23)cc1,/,/,2µM*,-92%,/,/
COc1cccc(C(=O)Nc2c3c(nn2-c2ccc(C)cc2C)CS(=O)(=O)C3)c1OC,i,6%,26%,3.2µM*,/,-13%

# Source: PubChem (National Center for Advancing Translational Sciences (NCATS))
